Activity calls are given as the source filed them. How the source made its calls: active means hit-call score of the fitted dose curve at least 0.9, where 1 is the maximum; inactive means score below 0.9.
Columns and labels:
Conditions in all cases: mRNA level, 48 h; actives raise or lower the signal
[1] = read-out: Intercellular Adhesion Molecule 1 (ICAM1), ICAM1 (gene 3383); assay: LTEA_HepaRG_ICAM1: Life Technologies and Expression Analysis (LTEA) Assay for Intercellular Adhesion Molecule 1 (ICAM1) using HepaRG (AID 2283507)
In short: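 ICAM1 transcript levels measured by qRT-PCR, normalized to three housekeeping genes (ACTB, GAPDH, POLR2A), after 48 h chemical exposure of HepaRG cells. Duplicate eight-point half-log series from 100 uM in 0.5% DMSO; gain or loss fitted against vehicle.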

[2] = read-out: Insulin-like growth factor-binding protein 1 (IGFBP1), IGFBP1 (gene 3484); assay: LTEA_HepaRG_IGFBP1: Life Technologies and Expression Analysis (LTEA) Assay for Insulin-like growth factor-binding protein 1 (IGFBP1) using HepaRG (AID 2283508)
In short: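 Read-out is qRT-PCR transcript level normalized to three housekeeping genes, fitted in both directions against 0.5% DMSO. Differentiated HepaRG cells received eight half-log concentrations (top 100 uM) in duplicate for 48 h in serum-free induction medium.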

[3] = read-out: Interleukin 6 (IL6), IL6 (gene 3569); assay: LTEA_HepaRG_IL6: Life Technologies and Expression Analysis (LTEA) Assay for Interleukin 6 (IL6) using HepaRG (AID 2283509)
In short: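 Changes in IL6 mRNA, up or down relative to 0.5% DMSO controls, were derived from concentration-response curves in human HepaRG cells treated for 48 h at up to 100 uM, with ACTB, GAPDH and POLR2A as normalizers.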

[4] = read-out: Interleukin 6 Receptor (IL6R), IL6R (gene 3570); assay: LTEA_HepaRG_IL6R: Life Technologies and Expression Analysis (LTEA) Assay for Interleukin 6 Receptor (IL6R) using HepaRG (AID 2283510);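 on AC50: differentiated human HepaRG liver cells in serum-free induction medium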
In short: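 HepaRG, 48 h exposure, 8-pt half-log series, top 100 uM, 0.5% DMSO vehicle, duplicates. Read-out: TaqMan qRT-PCR of IL6R transcript, housekeeping-gene normalized. Gain or loss fitted relative to DMSO baseline.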

[5] = read-out: Potassium channel subfamily K member 1 (KCNK1), KCNK1 (gene 3775); assay: LTEA_HepaRG_KCNK1: Life Technologies and Expression Analysis (LTEA) Assay for Potassium channel subfamily K member 1 (KCNK1) using HepaRG (AID 2283511)
In short: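 Human HepaRG cultures receive test chemicals for 48 h in 0.5% DMSO, top concentration 100 uM with half-log dilutions. Induction or suppression of KCNK1 mRNA relative to DMSO is derived by bidirectional fitting of qRT-PCR data.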

[6] = read-out: Keratin 19 (KRT19), KRT19 (gene 3880); assay: LTEA_HepaRG_KRT19: Life Technologies and Expression Analysis (LTEA) Assay for Keratin 19 (KRT19) using HepaRG (AID 2283512)
In short: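 KRT19 transcript measured by TaqMan qRT-PCR, referenced to three housekeeping genes, after HepaRG cells received test chemicals for 48 h. Eight half-log concentrations, top 100 uM, 0.5% DMSO vehicle; increases and decreases both fitted.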

[7] = read-out: JUN Transcription Factor, JUN (gene 3725); assay: LTEA_HepaRG_JUN: Life Technologies and Expression Analysis (LTEA) Assay for JUN Transcription Factor using HepaRG (AID 2283513)
In short: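 HepaRG, 48 h exposure, 8-pt half-log series top 100 uM, 0.5% DMSO, duplicate. JUN mRNA by qRT-PCR (Fluidigm), housekeeping-normalized (ACTB/GAPDH/POLR2A); bidirectional curve fit vs DMSO baseline.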

[8] = read-out: Lipase C (LIPC), LIPC (gene 3990); assay: LTEA_HepaRG_LIPC: Life Technologies and Expression Analysis (LTEA) Assay for Lipase C (LIPC) using HepaRG (AID 2283514)
In short: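 In this multiplexed gene-expression screen, human HepaRG cultures received test chemicals for 48 h across eight concentrations with 100 uM highest, in duplicate. Values reflect LIPC mRNA induction or suppression versus DMSO vehicle, from normalized qRT-PCR.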

[9] = read-out: Lipoprotein lipase (LPL), LPL (gene 4023); assay: LTEA_HepaRG_LPL: Life Technologies and Expression Analysis (LTEA) Assay for Lipoprotein lipase (LPL) using HepaRG (AID 2283515)
In short: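 Concentration-response testing used half-log steps from 100 uM in 0.5% DMSO on human HepaRG cells, 48 h, duplicate wells. Phenobarbital 1 mM served as induction control; LPL mRNA was normalized to ACTB, GAPDH, POLR2A.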

[10] = read-out: MicroRNA 122 (MIR122), gene 406906; assay: LTEA_HepaRG_MIR122: Life Technologies and Expression Analysis (LTEA) Assay for MicroRNA 122 (MIR122) using HepaRG (AID 2283516); further: the transcript read is the microRNA miR-122
In short: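 qRT-PCR read-out (TaqMan, Fluidigm array), normalized to three housekeeping genes; HepaRG cells dosed 48 h at 8 concentrations up to 100 uM in 0.5% DMSO, duplicate; gain or loss fitted against DMSO baseline.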

[11] = read-out: matrix metalloproteinase-10 (MMP10), MMP10 (gene 4319); assay: LTEA_HepaRG_MMP10: Life Technologies and Expression Analysis (LTEA) Assay for matrix metalloproteinase-10 (MMP10) using HepaRG (AID 2283517)
In short: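 In differentiated HepaRG cultures kept in 0.5% DMSO, test chemicals act for 48 h over an eight-point range with a top dose of 100 uM. Expression is then quantified by TaqMan RT-PCR against ACTB, GAPDH and POLR2A.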

MYC, MYC (gene 4609) = assay: LTEA_HepaRG_MYC: Life Technologies and Expression Analysis (LTEA) Assay for MYC using HepaRG (AID 2283518)
In short: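 MYC transcript changes, up or down relative to 0.5% DMSO, from TaqMan qRT-PCR normalized to three housekeeping genes. Human HepaRG cultures received chemicals for 48 h at eight half-log concentrations up to 100 uM, in duplicate.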

[12] = read-out: matrix metalloproteinase-3 (MMP3), MMP3 (gene 4314); assay: LTEA_HepaRG_MMP3: Life Technologies and Expression Analysis (LTEA) Assay for matrix metalloproteinase-3 (MMP3) using HepaRG (AID 2283519)
In short: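 Human liver HepaRG cultures received chemicals (top concentration 100 uM, 0.5% DMSO) for 48 h in duplicate. MMP3 mRNA induction or loss was then assessed via TaqMan qRT-PCR with housekeeping-gene normalisation.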

[13] = read-out: Paternally Expressed 10 (PEG10), PEG10 (gene 23089); assay: LTEA_HepaRG_PEG10: Life Technologies and Expression Analysis (LTEA) Assay for Paternally Expressed 10 (PEG10) using HepaRG (AID 2283520);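 on AC50: PEG10 transcript by qRT-PCR normalised to ACTB GAPDH and POLR2A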
In short: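 qRT-PCR read-out: PEG10 mRNA normalised to three housekeeping genes, fitted bidirectionally against 0.5% DMSO vehicle. HepaRG cells received test chemicals for 48 h in serum-free induction medium, 8 points, top 100 uM, half-log steps.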

[14] = read-out: Nuclear factor NF-kappa-B p105 subunit (Homo sapiens) (UniProt P19838); assay: LTEA_HepaRG_NFKB1: Life Technologies and Expression Analysis (LTEA) Assay for Nuclear Factor Kappa B Subunit 1 (NFKB1) using HepaRG (AID 2283521);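 further: differentiated human HepaRG liver cells in serum-free induction medium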
In short: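 NFKB1 transcript was measured by TaqMan qRT-PCR on Fluidigm arrays, normalised to three housekeeping genes and fitted in both directions against 0.5% DMSO. HepaRG cells were dosed in duplicate for 48 h in serum-free induction medium, eight half-log steps from 100 uM.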

[15] = read-out: Protein phosphatase 2A (PPP2R4), PTPA (gene 5524); assay: LTEA_HepaRG_PPP2R4: Life Technologies and Expression Analysis (LTEA) Assay for Protein phosphatase 2A (PPP2R4) using HepaRG (AID 2283522)
In short: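 HepaRG, 48 h exposure, 8-pt half-log series from 100 uM, 0.5% DMSO vehicle, duplicates. Readout: PPP2R4 mRNA, Fluidigm qRT-PCR, housekeeping-normalized. Bidirectional curve fit vs DMSO baseline.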

[16] = read-out: Phosphatase and tensin (PTEN), PTEN (gene 5728); assay: LTEA_HepaRG_PTEN: Life Technologies and Expression Analysis (LTEA) Assay for Phosphatase and tensin (PTEN) using HepaRG (AID 2283523)
In short: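 Expression of PTEN is quantified in the human liver line HepaRG following two days of dosing (top concentration 100 uM, half-log dilutions, 0.5% DMSO). Values derive from bidirectional curve fitting relative to DMSO controls.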

[17] = read-out: solute carrier (SLC22A1), SLC22A1 (gene 6580); assay: LTEA_HepaRG_SLC22A1: Life Technologies and Expression Analysis (LTEA) Assay for solute carrier (SLC22A1) using HepaRG (AID 2283524);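 on AC50: differentiated human HepaRG liver cells in serum-free induction medium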
In short: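 Transcript induction or suppression of SLC22A1 in human HepaRG cultures is scored after 48 h chemical treatment, with DMSO (0.5%) as baseline for bidirectional fitting. Concentrations span eight half-log points topping at 100 uM.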

[18] = read-out: NAD(P)H dehydrogenase [quinone] 1 (NQO1), NQO1 (gene 1728); assay: LTEA_HepaRG_NQO1: Life Technologies and Expression Analysis (LTEA) Assay for NAD(P)H dehydrogenase [quinone] 1 (NQO1) using HepaRG (AID 2283526)
In short: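 qRT-PCR read-out (Fluidigm TaqMan), normalized to three housekeeping genes, after 48 h chemical exposure of HepaRG cells. Concentrations: eight points, top 100 uM, half-log steps, 0.5% DMSO vehicle. Gain or loss of signal fitted relative to DMSO.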

[19] = read-out: Pyruvate Dehydrogenase Kinase 4 (PDK4), PDK4 (gene 5166); assay: LTEA_HepaRG_PDK4: Life Technologies and Expression Analysis (LTEA) Assay for Pyruvate Dehydrogenase Kinase 4 (PDK4) using HepaRG (AID 2283525)
In short: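 Eight-point, half-log concentration series (max 100 uM, 0.5% DMSO) applied to differentiated HepaRG cells for 48 h in duplicate. Endpoint: PDK4 mRNA induction or repression by qRT-PCR against DMSO baseline.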

Measured: AC50

Nuclear factor NF-kappa-B p105 subunit (Homo sapiens), sequence (P19838 whole entry, looked up): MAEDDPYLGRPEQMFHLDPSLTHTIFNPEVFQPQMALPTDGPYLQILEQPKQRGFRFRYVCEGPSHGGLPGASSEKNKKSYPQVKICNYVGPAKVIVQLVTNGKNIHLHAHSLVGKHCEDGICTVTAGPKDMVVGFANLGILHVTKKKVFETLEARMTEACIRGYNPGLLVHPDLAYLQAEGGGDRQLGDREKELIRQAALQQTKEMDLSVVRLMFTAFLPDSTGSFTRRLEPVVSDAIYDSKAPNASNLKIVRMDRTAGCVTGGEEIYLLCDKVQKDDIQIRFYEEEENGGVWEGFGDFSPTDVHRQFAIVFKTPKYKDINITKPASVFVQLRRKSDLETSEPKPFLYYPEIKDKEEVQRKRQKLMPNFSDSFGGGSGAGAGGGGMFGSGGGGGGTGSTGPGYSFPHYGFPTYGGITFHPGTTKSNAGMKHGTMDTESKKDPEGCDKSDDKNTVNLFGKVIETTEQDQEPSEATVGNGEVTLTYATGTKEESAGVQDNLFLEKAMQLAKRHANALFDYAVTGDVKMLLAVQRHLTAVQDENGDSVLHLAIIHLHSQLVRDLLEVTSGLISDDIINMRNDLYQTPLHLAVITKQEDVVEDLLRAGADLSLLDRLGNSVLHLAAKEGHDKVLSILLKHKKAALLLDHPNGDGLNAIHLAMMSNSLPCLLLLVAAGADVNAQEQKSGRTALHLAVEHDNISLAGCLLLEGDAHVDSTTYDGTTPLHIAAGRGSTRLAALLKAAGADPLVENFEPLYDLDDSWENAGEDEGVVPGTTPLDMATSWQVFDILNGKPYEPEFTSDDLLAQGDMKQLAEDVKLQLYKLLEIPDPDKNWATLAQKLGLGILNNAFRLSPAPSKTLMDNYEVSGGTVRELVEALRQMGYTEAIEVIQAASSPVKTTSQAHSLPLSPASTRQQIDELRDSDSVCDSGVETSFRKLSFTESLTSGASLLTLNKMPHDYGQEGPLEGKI

ClC(Cl)=C(c1ccc(Cl)cc1)c1ccc(Cl)cc1
not listed: [19]
inactive: all other assays above

O=C(N[C@H]1CN2CCC1CC2)c1cc2ccoc2cn1
not listed: [3] | [18]
inactive: all other assays above

Cc1cc(-c2ccc(N)c(C)c2)ccc1N
active: [6] 30.8 µM | [9] 50 µM | [13] 33.7 µM | [17] 50 µM | [19] 9.92 µM
not listed: [14]
inactive: all other assays above

COS(=O)(=O)OC
not listed: [18]
inactive: all other assays above

CCC(=O)O[C@H]1CC[C@H]2[C@@H]3CCC4=CC(=O)CC[C@]4(C)[C@H]3CC[C@]12C
active: [12] 50 µM | [13] 13.3 µM
not listed: [3] | [18]
inactive: all other assays above

CCSC(=O)N(CC)C1CCCCC1
not listed: [3] | [18]
inactive: all other assays above

CO/C=C(/C(=O)OC)c1ccccc1COc1cccc(C(F)(F)F)n1
inactive: [4] | [14] | [15] | [16] | [19] | [18]
active: [1] 8.33 µM | [2] 8.19 µM | [5] 27.8 µM | [6] 12.4 µM | [7] 50 µM | [8] 22.6 µM | [9] 9.42 µM | [10] 6.86 µM | [11] 12.6 µM | MYC, MYC (gene 4609) 9.71 µM | [12] 23.9 µM | [17] 5.3 µM

CC(c1ccc(O)cc1)(c1ccc(O)cc1)c1ccc(O)cc1
inactive: [5] | [8] | [12] | [14] | [18]
active: [1] 33.4 µM | [2] 18.8 µM | [4] 72.7 µM | [6] 50 µM | [7] 82.9 µM | [9] 68.6 µM | [10] 77.9 µM | [11] 50 µM | MYC, MYC (gene 4609) 94.2 µM | [15] 69.7 µM | [16] 74.3 µM | [17] 41.4 µM | [19] 70.9 µM

Cc1ccccc1CO[C@@H]1C[C@@]2(C(C)C)CC[C@]1(C)O2
active: [19] 50 µM
not listed: [3]
inactive: all other assays above

ClC1=C(Cl)[C@]2(Cl)[C@@H]3[C@@H](Cl)[C@H]4O[C@H]4[C@@H]3C1(Cl)C2(Cl)Cl
active: [17] 50 µM
not listed: [3] | [7] | [18]
inactive: all other assays above

Nc1ccc(-c2ccc(N)cc2)cc1
active: [13] 2.2 µM
not listed: [3] | [14] | [18]
inactive: all other assays above

CCCCCCOC(=O)c1ccccc1C(=O)OCCCCCC
active: [17] 0.0876 µM
not listed: [3] | [18]
inactive: all other assays above

c1cc2ccc3cccc4ccc(c1)c2c34
not listed: [3] | [18]
inactive: all other assays above

COc1ccc(O)c(C(C)(C)C)c1
not listed: [3] | [14] | [17] | [18]
inactive: all other assays above

From PubChem BioAssay (EPA / NIEHS)
